Bioassay records: PubChem BioAssay, National Center for Advancing Translational Sciences (NCATS)
Tau fil binding – binds recombinant human tau filaments. recombinant tau filaments, thioflavin S fluorescence, 15 h; filaments grown with octadecylsulfate alongside compound. Potency, µM (doses to about 57.1 µM). 71,000 compounds, 2% hits. AID 596;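 further: actives lower thioflavin S fluorescence by blocking filaments or displacing dye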
Target sequence (P10636 whole entry, looked up): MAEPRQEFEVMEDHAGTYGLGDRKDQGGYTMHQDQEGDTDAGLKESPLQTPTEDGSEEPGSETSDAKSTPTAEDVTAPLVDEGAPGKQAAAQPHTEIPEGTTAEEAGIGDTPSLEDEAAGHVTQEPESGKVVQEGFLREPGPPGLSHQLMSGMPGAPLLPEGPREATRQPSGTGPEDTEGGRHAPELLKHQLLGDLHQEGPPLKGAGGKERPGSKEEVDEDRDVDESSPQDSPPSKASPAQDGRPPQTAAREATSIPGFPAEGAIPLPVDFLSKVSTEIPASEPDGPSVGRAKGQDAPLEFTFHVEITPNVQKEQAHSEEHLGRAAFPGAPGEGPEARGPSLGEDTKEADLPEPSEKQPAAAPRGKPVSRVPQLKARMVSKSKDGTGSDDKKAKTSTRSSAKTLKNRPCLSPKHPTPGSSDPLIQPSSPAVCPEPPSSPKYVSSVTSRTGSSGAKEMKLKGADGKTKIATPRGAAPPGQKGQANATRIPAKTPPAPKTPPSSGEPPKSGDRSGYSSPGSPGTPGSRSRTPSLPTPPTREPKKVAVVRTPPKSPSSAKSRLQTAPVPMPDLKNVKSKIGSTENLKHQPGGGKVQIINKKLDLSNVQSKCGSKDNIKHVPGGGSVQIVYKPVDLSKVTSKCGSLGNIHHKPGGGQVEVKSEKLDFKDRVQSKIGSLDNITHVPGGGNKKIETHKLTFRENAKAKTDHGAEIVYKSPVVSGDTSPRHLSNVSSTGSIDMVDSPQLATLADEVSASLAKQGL
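Quantitative HTS: thioflavine S signal from ODS-induced tau filaments, excited at 450 nm, emission 510 nm. Conditions: 1 uM tau, 30 uM ODS, 15 h at 37 C, pH 7.4.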
DNA Pol III inh – inhibitors of bacterial DNA polymerase III holoenzyme | reconstituted DNA polymerase III holoenzyme replication, biochemical | Potency, µM (highest dose often 57.1 µM) | 71,000 compounds, 0.25% hits | AID 603
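Reconstituted *E. coli* holoenzyme (0.35 nM Pol III, 1 nM beta, 154 nM SSB, 2 nM primase) was preincubated with compound for 15 min at RT. Synthesis on 1.4 nM ssM13Gori ran 35 min, then was stopped with PicoGreen/EDTA and read as dsDNA fluorescence.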
TsaE inh – displaces an ADP probe from E. coli YjeE (TsaE); Potency, µM; AID 605; purified YjeE enzyme, qHTS inhibition assay; 71,000 compounds, 0.05% hits
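Purified YjeE (10 uM) with BODIPY Texas Red-labeled ADP probe (2 uM); compounds pin-transferred, 15 min at room temperature. Binding inhibition read as decreased fluorescence polarization; ADP titration as control.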
15-hLO inh – blocks human 15-lipoxygenase activity | purified 15hLO-1, xylenol orange hydroperoxide absorbance | Potency, µM (titrated, usually from 57.1 µM), hits mostly inhibitors | 74,000 compounds, 1.4% hits | AID 887; further: nearly all actives have a fitted effect of over 55% in size
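Purified human 15hLO-1 (40 nM) in 25 mM Hepes pH 7.5, 0.01% Triton X-100, preincubated 15 min RT with compound, then 50 uM arachidonic acid for 6 min. Hydroperoxide read by ferrous/xylenol orange, 30 min; 573/405 nm absorbance ratio gave progress.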
BRCT inh green – blocks human BRCA1 BRCT binding to phosphopeptide, green readout; P38398; BRCA1 BRCT-phosphopeptide binding, green fluorescence polarization; Potency, µM (top dose mostly 76.9 µM), most hits filed as inhibitors; 75,000 compounds, 0.05% hits; AID 875
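Fluorescence polarization: His-tagged BRCT (~35 kDa BRCA1 C-terminus, 250 nM) bound to 100 nM fluorescein-labeled phosphorylated 10-aa BACH1 peptide, pH 7.3 phosphate buffer with DTT and Tween 20. Compounds incubated 12 min at room temperature; inhibition read as lowered polarization.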
BRCT PPI red – inhibitors of human BRCA1 BRCT-phosphoprotein interaction (red fluorophore); P38398; BRCT-phosphopeptide binding, red fluorescence polarization; Potency, µM (titrated, usually from 76.9 µM), most hits filed as inhibitors; 75,000 compounds, 0.03% hits
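Fluorescence polarization: 100 nM His-tagged BRCA1 BRCT with 100 nM TAMRA-labelled phospho-BACH1 decapeptide, phosphate buffer pH 7.3 with 150 mM NaCl, DTT, 0.01% Tween 20; 12 min RT. Binding inhibition seen as FP decrease.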
Numbers stand for hits; . = inactive; ? = inconclusive; / = not tested or not shown; ! = a repeat was not active; [ ] = remark or other dose. Only some compounds are listed: those with a hit (about 3.3% of all), similar ones and a draw of the others. The call rests on the fitted dose curve; in most records, active means well fitted curve in the direction sought with a large enough effect; inconclusive means small, poorly fitted or top-dose-only effect, or another doubt; inactive means no such curve, though single readings can be large; an effect the other way counts as inactive or inconclusive.

SMILES	Tau fil binding	DNA Pol III inh	TsaE inh	15-hLO inh	BRCT inh green	BRCT PPI red
CCCCc1cc(=O)oc2cc(C)c(CN3CCCC3)c(O)c12	20µM	.	.	12.6µM	.	.
CS(=O)(=O)N1CCC2(CC1)CN(C(=O)Nc1cccc(C#N)c1)C2	.	.	.	.	.	.
NC(Cc1ccc(O)c(O)c1)C(=O)O (stereo unspecified)	/	/	/	4µM	.[3.08 µM]	.
CCOC(=O)C1=C(CNCc2ccccc2Cl)NC(=O)NC1c1ccc2c(c1)OCO2 (stereo unspecified)	15.8µM	.	.	.	.	.
OC(CCN1CCOCC1)(c1ccc(Cl)cc1)C1CCCCC1 (stereo unspecified)	20µM	.	.	.	.	.
CCCCCn1c(=NC(=O)c2ccco2)c(C(=O)OCC)cc2c(=O)n3ccccc3nc21	5µM	.	.	.	.	.
Cc1cccc(Nc2ccccc2C(=O)O)c1C	.	2.5µM	.	.	.[3.08 µM]	.
Nc1ccccc1O	.	.	.	?	.	.
C(=N\n1cnnc1)/c1ccc2c(c1)OCO2	.	.	.	.	.	.
Nc1cc2c(nc3c4ccccc4c(N)cc3[n+]2-c2cccc3ccccc23)c2ccccc12 (tested in a mixture with another compound)	0.631µM	.[11.4 µM]	?	.[11.4 µM]	.[15.4 µM]	.[15.4 µM]
Oc1ccc(N=Cc2ccc(O)c(O)c2)cc1	6.31µM	.	?	12.6µM	.	.
Cc1ccc([N+](=O)[O-])cc1N	.	.	.	.	.	.
CCc1nnc(NC(=O)CSc2nnc(-c3ccoc3C)n2-c2cccc(C)c2)s1	.	.	.	.	.	.
CC(=O)OC[C@H]1O[C@@H](O/N=C\[C@@H](C)[C@H](OCc2ccccc2)C(C)C)[C@H](OC(C)=O)[C@@H](OC(C)=O)[C@H]1OC(C)=O	/	/	/	.[11.4 µM]	.[15.4 µM]	.[15.4 µM]
CC(C)CCN1CCc2nc(COc3ccccc3)c3c(c2C1)COC(C)C3 (stereo unspecified)	/	/	/	.[11.4 µM]	.[15.4 µM]	.[15.4 µM]
Oc1ccccc1C1=NCCNC(C(F)(F)C(F)F)=C1	15.8µM	.	.	.	.	.
C/C(=C\CO)CCC(C)CCCC(C)CCCC(C)C (stereo unspecified)	/	/	/	.	.	.
CCOC(=O)[C@H](CCc1ccccc1)N[C@@H](C)C(=O)N1[C@H](C(=O)O)C[C@H]2CCC[C@@H]21	.	.	.	.	.	.
CCC1=C/C(=C/N(C)c2ccccc2)C(=O)S1	.	.	.	25µM	.	.
O=C1c2ccccc2C(=O)c2c1ccc(O)c2O	/	/	/	10µM	.	.
COc1ccc(-c2cc(=O)c3c(OC)c(OC)c(OC)c(OC)c3o2)cc1OC	/	/	/	.	.	.
Cc1onc(-c2c(Cl)cccc2Cl)c1C(=O)Nc1ccc2c(c1)OCO2	3.16µM	.	.	.	.	.
O=c1cc(-c2c(F)c(F)c(F)c(F)c2F)oc2c(F)c(F)c(F)c(F)c12	15.8µM	.	.	.	.	.
CC12CC3OS(=O)OC3CC3C4C(C(OCc5ccccc5)C31)C42 (stereo unspecified)	/	/	/	.[11.4 µM]	.[15.4 µM]	.[15.4 µM]
COc1ccccc1N1CCN(C(=O)N2CCOCC2)CC1	.[11.4 µM]	.[11.4 µM]	.	.[11.4 µM]	.	.
SMILES	Tau fil binding	DNA Pol III inh	TsaE inh	15-hLO inh	BRCT inh green	BRCT PPI red
CC1=N[C@@](C)(COC(=O)[C@]2(C)N[C@](C)(CO)CO2)COC1=O	.[11.4 µM]	.[11.4 µM]	.	.[11.4 µM]	.[15.4 µM]	.[15.4 µM]
CC(C)(C)c1ccc(O)c(O)c1	.	.	.	4µM	.	.
Cn1c(C(=O)Nc2ccc3c(c2)OCO3)cc2sccc21	12.6µM	.	.	.	.	.
NC(N)=N/N=C\c1ccc(O)c(C(=O)O)c1	.[11.4 µM]	.[11.4 µM]	.	.[11.4 µM]	.[15.4 µM]	.[15.4 µM]
CCOC(=O)NCc1ccc2c(c1)cc(C)n2C	?	.	.	.	.	.
NC[C@@H]1O[C@H](C23CC4CC(CC(C4)C2)C3)Cc2c1ccc(O)c2O	32µM!	.	.	.	.	.
